# Results taken from the supplement of paper PMC10849652.
# The full data set covers some 7,900 targets. This sample favours those with a hit. About 0.6% of all pairs of compound and target were hits. Values without a mark were called inactive.
# Compound: c1ccc([C@@H]2C[C@H]2NC2CCNCC2)cc1
# Test: log2 fold change, soluble protein after heating vs DMSO (PISA); higher = thermal stabilisation; K562 cells, 10 uM, 30 min; active = over 0.2 and 3.5 SD of the protein, either way, in both replicates (recomputed)
# Method in brief: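 Thermal stability values are relative to control samples and come from duplicates. They are expressed as log2 fold changes. For measurement, K562 cells (2×10^6 cells/mL) received 10 μM compound for 30 min, and aliquots were heated for 3 min over 48°C-58°C, pooled, and extracted at 4°C in PBS with 0.5% NP-40. Soluble protein, the supernatant after 21,000xg for 90 min, was quantified by TMTpro 16plex LC-MS/MS with equalised channel sums.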
# Chain of UniProt P61960 (P61960 whole entry, looked up): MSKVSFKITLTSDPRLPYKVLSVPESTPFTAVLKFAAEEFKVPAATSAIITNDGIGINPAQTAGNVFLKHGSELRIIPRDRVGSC
# Chain of UniProt P07951 (P07951 whole entry, looked up): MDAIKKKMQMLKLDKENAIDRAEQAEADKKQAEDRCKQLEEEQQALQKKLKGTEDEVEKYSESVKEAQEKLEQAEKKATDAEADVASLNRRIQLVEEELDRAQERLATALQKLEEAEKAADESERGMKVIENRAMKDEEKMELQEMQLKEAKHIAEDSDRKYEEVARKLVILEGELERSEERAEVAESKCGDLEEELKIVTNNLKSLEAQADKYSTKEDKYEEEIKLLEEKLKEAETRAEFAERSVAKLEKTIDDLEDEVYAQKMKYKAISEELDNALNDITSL
# Chain of UniProt O94967 (O94967 whole entry, looked up): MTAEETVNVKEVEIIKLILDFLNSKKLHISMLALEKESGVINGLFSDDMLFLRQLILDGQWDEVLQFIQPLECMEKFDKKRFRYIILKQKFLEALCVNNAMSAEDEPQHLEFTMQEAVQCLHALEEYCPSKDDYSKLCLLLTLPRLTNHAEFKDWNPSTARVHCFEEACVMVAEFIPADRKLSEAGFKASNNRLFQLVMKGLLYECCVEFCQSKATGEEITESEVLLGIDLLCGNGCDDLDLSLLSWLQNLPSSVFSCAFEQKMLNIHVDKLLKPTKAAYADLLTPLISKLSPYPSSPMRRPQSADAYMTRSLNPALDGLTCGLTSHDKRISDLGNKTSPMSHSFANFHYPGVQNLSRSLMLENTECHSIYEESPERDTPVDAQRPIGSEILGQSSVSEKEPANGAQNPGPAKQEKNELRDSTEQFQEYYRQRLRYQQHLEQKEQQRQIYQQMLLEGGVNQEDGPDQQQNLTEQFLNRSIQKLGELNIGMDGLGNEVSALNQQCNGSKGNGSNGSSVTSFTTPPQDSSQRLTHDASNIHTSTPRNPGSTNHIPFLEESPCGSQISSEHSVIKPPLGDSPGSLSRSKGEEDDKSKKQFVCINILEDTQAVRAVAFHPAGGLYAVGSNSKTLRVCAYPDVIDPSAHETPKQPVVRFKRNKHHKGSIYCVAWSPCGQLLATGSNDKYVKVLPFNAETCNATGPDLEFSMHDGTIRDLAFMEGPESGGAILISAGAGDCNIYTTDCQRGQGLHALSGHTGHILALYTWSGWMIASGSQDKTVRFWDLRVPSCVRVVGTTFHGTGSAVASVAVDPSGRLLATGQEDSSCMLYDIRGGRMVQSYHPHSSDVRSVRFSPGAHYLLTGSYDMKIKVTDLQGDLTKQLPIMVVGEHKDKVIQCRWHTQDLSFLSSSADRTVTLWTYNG
# Chain of UniProt Q53S58 (Q53S58 whole entry, looked up): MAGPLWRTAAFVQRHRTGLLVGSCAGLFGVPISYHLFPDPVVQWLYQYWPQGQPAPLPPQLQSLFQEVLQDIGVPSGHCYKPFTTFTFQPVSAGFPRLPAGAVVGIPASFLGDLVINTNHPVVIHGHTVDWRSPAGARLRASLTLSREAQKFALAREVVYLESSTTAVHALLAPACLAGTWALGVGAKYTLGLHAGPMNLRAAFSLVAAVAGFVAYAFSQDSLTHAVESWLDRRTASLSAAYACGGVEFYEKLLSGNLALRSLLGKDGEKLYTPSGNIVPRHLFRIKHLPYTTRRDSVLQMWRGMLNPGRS
# Chain of UniProt Q9Y4E6 (Q9Y4E6 whole entry, looked up): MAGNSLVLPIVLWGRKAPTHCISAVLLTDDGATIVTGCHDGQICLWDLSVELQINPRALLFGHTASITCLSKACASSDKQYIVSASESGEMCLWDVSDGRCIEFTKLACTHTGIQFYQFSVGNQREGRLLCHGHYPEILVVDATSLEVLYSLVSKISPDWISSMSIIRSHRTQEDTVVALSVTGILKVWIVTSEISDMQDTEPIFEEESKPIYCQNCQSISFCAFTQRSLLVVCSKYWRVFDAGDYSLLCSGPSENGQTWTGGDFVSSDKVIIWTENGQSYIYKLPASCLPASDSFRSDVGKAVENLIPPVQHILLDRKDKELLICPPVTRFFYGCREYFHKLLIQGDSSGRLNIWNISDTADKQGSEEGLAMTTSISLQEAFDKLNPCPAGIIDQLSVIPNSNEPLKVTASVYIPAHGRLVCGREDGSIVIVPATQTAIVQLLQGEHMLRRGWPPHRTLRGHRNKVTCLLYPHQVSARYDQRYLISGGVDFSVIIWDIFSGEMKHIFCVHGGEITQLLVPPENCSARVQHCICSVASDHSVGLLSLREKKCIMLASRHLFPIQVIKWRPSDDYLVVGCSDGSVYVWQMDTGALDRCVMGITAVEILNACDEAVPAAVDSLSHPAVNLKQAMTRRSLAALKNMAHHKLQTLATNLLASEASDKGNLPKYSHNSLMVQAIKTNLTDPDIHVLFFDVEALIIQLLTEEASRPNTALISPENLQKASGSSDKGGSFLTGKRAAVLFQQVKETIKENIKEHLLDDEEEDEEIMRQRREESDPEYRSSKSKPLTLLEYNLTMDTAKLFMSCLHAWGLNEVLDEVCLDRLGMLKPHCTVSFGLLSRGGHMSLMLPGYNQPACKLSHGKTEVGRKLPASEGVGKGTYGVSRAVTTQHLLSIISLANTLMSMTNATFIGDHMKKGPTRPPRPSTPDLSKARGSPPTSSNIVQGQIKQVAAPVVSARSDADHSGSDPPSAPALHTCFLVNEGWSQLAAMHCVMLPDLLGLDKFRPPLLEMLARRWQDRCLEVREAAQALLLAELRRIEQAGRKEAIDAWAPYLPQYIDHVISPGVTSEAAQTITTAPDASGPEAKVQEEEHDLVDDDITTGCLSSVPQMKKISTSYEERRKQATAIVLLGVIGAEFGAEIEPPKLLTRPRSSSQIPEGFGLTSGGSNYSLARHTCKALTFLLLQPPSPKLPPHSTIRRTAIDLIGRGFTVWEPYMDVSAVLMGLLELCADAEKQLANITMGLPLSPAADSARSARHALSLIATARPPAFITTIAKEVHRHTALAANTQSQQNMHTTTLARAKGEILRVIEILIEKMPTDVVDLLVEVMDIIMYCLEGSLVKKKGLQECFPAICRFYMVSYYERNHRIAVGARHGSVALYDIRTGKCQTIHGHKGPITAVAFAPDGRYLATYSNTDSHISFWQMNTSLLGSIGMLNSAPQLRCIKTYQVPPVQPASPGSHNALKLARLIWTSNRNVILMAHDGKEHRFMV
# Chain of UniProt Q96DX7 (Q96DX7 whole entry, looked up): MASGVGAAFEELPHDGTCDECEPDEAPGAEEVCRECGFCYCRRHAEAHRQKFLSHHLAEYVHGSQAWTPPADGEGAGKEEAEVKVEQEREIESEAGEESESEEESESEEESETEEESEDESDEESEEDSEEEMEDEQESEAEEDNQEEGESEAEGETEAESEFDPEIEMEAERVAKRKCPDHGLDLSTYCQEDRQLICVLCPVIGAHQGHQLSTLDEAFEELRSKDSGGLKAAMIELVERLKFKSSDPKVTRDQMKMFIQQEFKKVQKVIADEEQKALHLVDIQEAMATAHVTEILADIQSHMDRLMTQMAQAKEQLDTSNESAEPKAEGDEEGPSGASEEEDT
# Chain of UniProt O60763 (O60763 whole entry, looked up): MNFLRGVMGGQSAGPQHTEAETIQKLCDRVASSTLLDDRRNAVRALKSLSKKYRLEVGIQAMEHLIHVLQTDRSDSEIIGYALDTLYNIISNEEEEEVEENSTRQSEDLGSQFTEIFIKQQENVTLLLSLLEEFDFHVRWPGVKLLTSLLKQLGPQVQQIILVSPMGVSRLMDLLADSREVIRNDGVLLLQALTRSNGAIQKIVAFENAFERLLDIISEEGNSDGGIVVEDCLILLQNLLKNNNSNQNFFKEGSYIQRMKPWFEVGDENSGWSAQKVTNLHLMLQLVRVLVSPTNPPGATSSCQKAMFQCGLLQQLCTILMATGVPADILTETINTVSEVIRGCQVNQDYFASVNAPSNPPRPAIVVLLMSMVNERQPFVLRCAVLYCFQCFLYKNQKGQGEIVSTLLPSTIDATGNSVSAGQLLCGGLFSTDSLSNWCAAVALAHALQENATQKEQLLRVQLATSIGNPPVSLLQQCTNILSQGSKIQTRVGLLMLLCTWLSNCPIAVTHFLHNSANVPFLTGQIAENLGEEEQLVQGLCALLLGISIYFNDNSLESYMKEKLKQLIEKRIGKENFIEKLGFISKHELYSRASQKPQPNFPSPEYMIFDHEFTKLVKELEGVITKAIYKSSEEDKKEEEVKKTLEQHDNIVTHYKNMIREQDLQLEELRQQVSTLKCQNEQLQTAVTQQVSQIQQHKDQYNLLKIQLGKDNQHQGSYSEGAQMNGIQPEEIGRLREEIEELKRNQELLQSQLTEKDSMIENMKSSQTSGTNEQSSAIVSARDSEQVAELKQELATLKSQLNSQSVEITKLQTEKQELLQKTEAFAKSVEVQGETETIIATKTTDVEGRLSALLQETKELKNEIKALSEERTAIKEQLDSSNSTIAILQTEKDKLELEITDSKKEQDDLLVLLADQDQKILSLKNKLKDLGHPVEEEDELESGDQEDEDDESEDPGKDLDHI
# Chain of UniProt O00220 (O00220 whole entry, looked up): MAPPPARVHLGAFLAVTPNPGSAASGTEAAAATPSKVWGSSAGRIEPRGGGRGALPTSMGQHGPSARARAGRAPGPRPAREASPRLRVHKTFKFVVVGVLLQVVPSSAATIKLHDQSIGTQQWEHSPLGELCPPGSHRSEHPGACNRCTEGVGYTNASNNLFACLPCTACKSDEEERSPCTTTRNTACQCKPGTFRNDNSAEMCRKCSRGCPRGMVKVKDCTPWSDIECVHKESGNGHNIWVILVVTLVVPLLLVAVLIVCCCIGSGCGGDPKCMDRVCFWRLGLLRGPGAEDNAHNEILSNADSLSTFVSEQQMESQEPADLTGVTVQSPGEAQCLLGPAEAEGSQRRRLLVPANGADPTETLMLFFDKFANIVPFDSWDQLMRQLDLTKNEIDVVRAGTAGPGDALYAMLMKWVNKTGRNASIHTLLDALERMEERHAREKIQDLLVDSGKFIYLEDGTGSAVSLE
row,Target,log2 fold change
1,WASH2P (UniProt Q6VEQ5),0.027
2,UBIAD1 (UniProt Q9Y5Z9),0.093
3,TRIM44 (UniProt Q96DX7),0.012
4,TMEM189-UBE2V1 (UniProt I3L0A0),0.048
5,TNFRSF10A (UniProt O00220),0.01
6,USO1 isoform 2 (UniProt O60763),0.048
7,WDR7 (UniProt Q9Y4E6),-0.093
8,TMEM177 (UniProt Q53S58),-0.002
9,UBE3D (UniProt Q7Z6J8),0.009
10,UHRF1BP1 (UniProt Q6BDS2),-0.007
11,TRMT10C (UniProt Q7L0Y3),-0.08
12,TNFAIP8 isoform 4 (UniProt O95379),-0.011
13,UBXN8 (UniProt O00124),-0.055
14,TRABD (UniProt Q9H4I3),-0.054
15,UBE2J2 isoform 3 (UniProt Q8N2K1),-0.144
16,TPM2 (UniProt P07951),0.014
17,WDR47 (UniProt O94967),0.078
18,UCHL5 (UniProt Q9Y5K5),0.004
19,UFM1 (UniProt P61960),0.083
20,WDR4 (UniProt P57081),-0.008
21,VRK1 (UniProt Q99986),-0.136
22,TMEM263 (UniProt Q8WUH6),-0.031
23,UGDH (UniProt O60701),-0.038
